Screening data: PubChem BioAssay, several laboratories
GDH-TPI counter – inhibits GDH-TPI coupling enzymes, artifact for Mtb FBA screen | GDH-TPI coupled enzyme counterscreen, NADH absorbance | inhibition, % at 4.8 µM | 360,000 tested, 1.2% active;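 further: 0% = DMSO wells and 100% = wells lacking the enzyme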
Mtb betalactam – beta-lactam sensitization of Mtb H37Rv; M. tuberculosis H37Rv growth with meropenem, percent inhibition; inhibition, % at 25 µM; AID 434955; 330,000 tested, 0.27% active; call rule not given here;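 further: growth measured after seven days incubation then overnight dye step; 0% = bacteria only wells and 100% = bacteria with antibiotic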
CCHF vOTU inh – CCHFV vOTU protease inhibition; Pep-AMC fluorescence; inhibition, % at 11.5 µM; 370,000 tested, 0.55% active; AID 651958; further: 0% = vehicle wells with enzyme and 100% = no enzyme wells
Mtb FBA inh – inhibitors of M. tuberculosis fructose-bisphosphate aldolase. P9WQA3. purified M. tuberculosis FBA, fluorescence read-out. inhibition, % at 1 µM. 360,000 tested, 2.3% active. AID 588726; in the data active means inhibition above about 27%;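 further: 0% = vehicle and 100% = reference inhibitor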
Target sequence (P9WQA3 whole entry, looked up): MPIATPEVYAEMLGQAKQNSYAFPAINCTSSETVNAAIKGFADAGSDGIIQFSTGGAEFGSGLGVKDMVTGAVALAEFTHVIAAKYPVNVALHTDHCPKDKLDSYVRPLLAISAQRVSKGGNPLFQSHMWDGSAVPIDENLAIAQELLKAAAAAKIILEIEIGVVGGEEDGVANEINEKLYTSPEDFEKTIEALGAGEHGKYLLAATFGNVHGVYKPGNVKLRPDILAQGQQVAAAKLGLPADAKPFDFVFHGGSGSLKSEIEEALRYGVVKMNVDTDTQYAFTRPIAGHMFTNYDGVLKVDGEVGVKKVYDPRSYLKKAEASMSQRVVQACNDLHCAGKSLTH
MazF activator – activators of E. coli MazEF toxin-antitoxin RNase. activation, % at 20 µM. 350,000 tested, 0.32% active. AID 504720. FAM/BHQ RNA-DNA oligo cleavage fluorescence, 5 h. P0AE70; in the data active means activation above about 50%
Target sequence (P0AE70 whole entry, looked up): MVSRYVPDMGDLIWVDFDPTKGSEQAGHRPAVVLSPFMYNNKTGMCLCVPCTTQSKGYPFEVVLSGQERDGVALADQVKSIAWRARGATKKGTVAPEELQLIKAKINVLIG
The depositor's hits bear a star. Rows were chosen to be rich in hits. Some 4% of all compounds tested hit in one or more screens of this group. Unless noted, no stated cut-off is given here; in the data, active means inhibition above about 30%; inactive means the rest.

How did Cc1[nH]c2ccccc2c1/C=N/NC(=S)NC(C)C do in these assays?
GDH-TPI counter: 37.6*; Mtb betalactam: -2.1; CCHF vOTU inh: 11.2; Mtb FBA inh: -4.2; MazF activator: -1.1

How did O=C(O/N=C\c1ccc(N2CCCCC2)c([N+](=O)[O-])c1)c1c(F)cccc1F do in these assays?
GDH-TPI counter: 14.7; Mtb betalactam: 98.1; CCHF vOTU inh: 14.6; Mtb FBA inh: -0.7; MazF activator: -4.6

What do the screens show for `C[C@@H](NC(=O)C[C@H]1CC[C@H]2[C@@H](COc3ccc(NC(=O)Nc4ccccc4)cc3C(=O)N2C)O1)c1ccccc1`?
CCHF vOTU inh: -0.8

How did COC(=O)[C@H]1C[C@@]2(n3ccc4ccccc43)c3ccccc3N(S(=O)(=O)c3ccccc3)[C@H]2N1 do in these assays?
CCHF vOTU inh: 7.2

How did Cc1ccc2[nH]c3c(=O)n(CCN4CCNCC4)cnc3c2c1 do in these assays?
GDH-TPI counter: -5.0; Mtb betalactam: 2.3; CCHF vOTU inh: -6.6; Mtb FBA inh: 12.2; MazF activator: 8.7

What do the screens show for `COc1ccc(O)c(C(=O)CC(=O)c2cccnc2)c1`?
GDH-TPI counter: 18.5; CCHF vOTU inh: -60.6; Mtb FBA inh: 114.9*; MazF activator: -7.0

Results for CSc1nnc(-c2cc3c(s2)-c2ccccc2CC3)o1 ?
GDH-TPI counter: 16.8; Mtb betalactam: 94.5; CCHF vOTU inh: -174.8; Mtb FBA inh: active; MazF activator: -2.3

How did NC(=O)c1nc(C2CCCCC2)nc2c1[nH]c(=O)n2-c1ccc(F)cc1 do in these assays?
GDH-TPI counter: 2.4; Mtb betalactam: -3.9; CCHF vOTU inh: -3.1; Mtb FBA inh: 6.3; MazF activator: 85.6*

Results for COc1ccccc1CNS(=O)(=O)c1c(C)nc2scc(C)n2c1=O ?
GDH-TPI counter: 9.8; Mtb betalactam: -3.9; CCHF vOTU inh: -19.7; Mtb FBA inh: 19.1; MazF activator: 3.5

How did Cc1cccc(C(=O)OCC(=O)c2csc(N3CCCCC3)n2)c1[N+](=O)[O-] do in these assays?
GDH-TPI counter: 36.4*; Mtb betalactam: -6.7; CCHF vOTU inh: 12.5; Mtb FBA inh: 0.6; MazF activator: -3.8

How did CCOC(=O)c1cc2c(=O)n3ccccc3nc2n(Cc2ccco2)c1=NC(=O)c1cccnc1 do in these assays?
GDH-TPI counter: 14.5; Mtb betalactam: -8.4; CCHF vOTU inh: -86.1; Mtb FBA inh: 130.5*; MazF activator: 12.7

Results for COc1ccc(NS(=O)(=O)c2cc(N=Nc3c(O)[nH]c(=O)[nH]c3=O)ccc2OC)cc1Br ?
GDH-TPI counter: 30.4; CCHF vOTU inh: 14.5; Mtb FBA inh: -9.0; MazF activator: -9.8

How did O=C(N/N=C/c1ccc([N+](=O)[O-])cc1)c1[nH]ncc1Br do in these assays?
GDH-TPI counter: 19.6; Mtb betalactam: -5.8; CCHF vOTU inh: 8.8; Mtb FBA inh: active; MazF activator: -3.3

Results for CC(OC(=O)CNC(=O)c1ccc2ccccc2c1)C(=O)N(C)C1CCCCC1 (centres undefined) ?
GDH-TPI counter: 5.7; Mtb betalactam: -15.3; CCHF vOTU inh: -2.1; Mtb FBA inh: 4.7; MazF activator: -7.7

What do the screens show for `O=[N+]([O-])c1ccc(Cl)c(-c2ccc(/C=N/n3cnnc3)o2)c1`?
GDH-TPI counter: 52.5*; Mtb betalactam: 1.4; CCHF vOTU inh: 3.3; Mtb FBA inh: 0.9; MazF activator: 7.7

What do the screens show for `Cc1c(CC(=O)N2C[C@H]3C[C@@H](C2)c2cccc(=O)n2C3)c(=O)oc2cc(O)c(Cl)cc12`?
GDH-TPI counter: 31.4*; Mtb betalactam: -4.0; CCHF vOTU inh: -285.5; MazF activator: 6.4

How did COC(=O)[C@]12C[C@H](CC(=O)NCCCN3CCCC3=O)C(=O)N(Cc3ccccc3)C1=C[C@H](COCc1ccccc1)O[C@@H]2C do in these assays?
CCHF vOTU inh: -6.9

Results for CCN1CCN(C2=CC3=CC(=C(C#N)C#N)CCC3CC2)CC1 (centres undefined) ?
GDH-TPI counter: -2.2; Mtb FBA inh: -13.3; MazF activator: active

Results for COC(=O)C1=C(C)N(C)C(C)=C(C(=O)OC)C1c1ccsc1 ?
GDH-TPI counter: 4.5; Mtb betalactam: 63.6; CCHF vOTU inh: 4.5; Mtb FBA inh: 0.0; MazF activator: 5.5

What do the screens show for `CCN(CC)C(=O)CC[C@@H]1CC[C@]2(CCCN(C(=O)c3cccnc3)C2)O1`?
CCHF vOTU inh: 5.4

How did COc1cccc2[nH]c3c(=O)n(CCCN4CCOCC4)cnc3c12 do in these assays?
GDH-TPI counter: 22.2; Mtb betalactam: -1.8; CCHF vOTU inh: -66.0; Mtb FBA inh: 147.4*; MazF activator: 3.0

What do the screens show for `Cc1ccc(NC(=O)c2ccc3snnc3c2)cc1C`?
GDH-TPI counter: 3.4; Mtb betalactam: -7.7; CCHF vOTU inh: 24.3; Mtb FBA inh: -1.7; MazF activator: 8.6

How did CC(NC(=O)CCn1ccc2cc(S(=O)(=O)N3CCCC3)ccc21)c1ccccc1 (centres undefined) do in these assays?
GDH-TPI counter: 3.0; Mtb betalactam: 0.8; CCHF vOTU inh: -2.8; Mtb FBA inh: -1.0; MazF activator: 0.7

What do the screens show for `CCCCC(=O)Nc1ncc2c(n1)CC(C)(C)CC2=O`?
GDH-TPI counter: -5.3; Mtb betalactam: -6.9; CCHF vOTU inh: 3.1; Mtb FBA inh: 146.6*; MazF activator: -0.1

What do the screens show for `CC1=CC2=NC(=O)/C(=C\c3ccc(-c4cccc(Cl)c4)o3)C(=N)N2O1`?
GDH-TPI counter: 0.4; Mtb betalactam: 8.5; CCHF vOTU inh: -10.9; Mtb FBA inh: 0.1; MazF activator: 83.6*

How did CCOc1cc2c(cc1C=O)OC(C)C2 (centres undefined) do in these assays?
GDH-TPI counter: -8.5; Mtb betalactam: -5.0; CCHF vOTU inh: -10.5; Mtb FBA inh: 11.8; MazF activator: 0.1

What do the screens show for `COc1cc(NC(=O)c2cccs2)ccc1NC(=O)c1ccco1`?
GDH-TPI counter: 35.1*; Mtb betalactam: 17.3; CCHF vOTU inh: 13.6; Mtb FBA inh: 1.6; MazF activator: 0.3

Results for COc1ccc(Cn2cc(CN3[C@H](C)COc4cc(Br)ccc4S3(=O)=O)nn2)cc1 ?
CCHF vOTU inh: 0.3

How did COc1ccc(N2CCn3c2nc2c3c(=O)n(CCCc3ccccc3)c(=O)n2C)c(OC)c1 do in these assays?
GDH-TPI counter: 1.7; Mtb betalactam: -1.9; CCHF vOTU inh: 1.6; Mtb FBA inh: 1.0; MazF activator: 814.2*

How did CC(=O)c1cccc(CN2CCC(CO)(CCCc3ccccc3)CC2)c1 do in these assays?
GDH-TPI counter: 11.5; Mtb betalactam: -3.5; CCHF vOTU inh: -3.0; Mtb FBA inh: 139.0*; MazF activator: -4.7

Results for Cc1cc(C(=O)N/N=C/c2ccc(-c3cccc(Br)c3)o2)n[nH]1 ?
GDH-TPI counter: 22.7; Mtb betalactam: -3.3; CCHF vOTU inh: 1.0; Mtb FBA inh: 21.3; MazF activator: -22.3

What do the screens show for `Cn1c(NC(=O)/C=C/c2ccccc2)cc(=O)n(C)c1=O`?
GDH-TPI counter: 61.7*; Mtb betalactam: 6.9; CCHF vOTU inh: 11.9; Mtb FBA inh: -0.8; MazF activator: 2.0

How did COc1cc(=O)n(C)c2cc(N(C)C)ccc12 do in these assays?
GDH-TPI counter: 32.9*; Mtb betalactam: -0.1; CCHF vOTU inh: -147.3; Mtb FBA inh: 156.1*; MazF activator: 0.0

How did CCOC(=O)NC[C@@]1(C(=O)OC)CC(=O)N(C)[C@@H]1c1ccccc1 do in these assays?
CCHF vOTU inh: -4.2
